From PubChem BioAssay
Sampled rows, rich in hits. Any-hit rate of the full collection: about 1.6%.
RAD54 inh – inhibitors of human RAD54 branch migration, primary screen, biochemical, fluorescence, single point; DNA repair and recombination protein RAD54-like (Homo sapiens), Q92698; RAD54 Holliday junction branch migration, FAM/BHQ fluorescence; inhibition, % at 10.4 µM; 0.14% of 360,000 active; AID 602329, 2012;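 active = mean normalized replicate activity at least 40 and at least half of replicates scoring 40 or more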;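 also: 0% = median of neutral control wells and 100% = median of positive control wells; inhibitors cause a drop in the FAM fluorescence signal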
Target sequence (Q92698 whole entry, looked up): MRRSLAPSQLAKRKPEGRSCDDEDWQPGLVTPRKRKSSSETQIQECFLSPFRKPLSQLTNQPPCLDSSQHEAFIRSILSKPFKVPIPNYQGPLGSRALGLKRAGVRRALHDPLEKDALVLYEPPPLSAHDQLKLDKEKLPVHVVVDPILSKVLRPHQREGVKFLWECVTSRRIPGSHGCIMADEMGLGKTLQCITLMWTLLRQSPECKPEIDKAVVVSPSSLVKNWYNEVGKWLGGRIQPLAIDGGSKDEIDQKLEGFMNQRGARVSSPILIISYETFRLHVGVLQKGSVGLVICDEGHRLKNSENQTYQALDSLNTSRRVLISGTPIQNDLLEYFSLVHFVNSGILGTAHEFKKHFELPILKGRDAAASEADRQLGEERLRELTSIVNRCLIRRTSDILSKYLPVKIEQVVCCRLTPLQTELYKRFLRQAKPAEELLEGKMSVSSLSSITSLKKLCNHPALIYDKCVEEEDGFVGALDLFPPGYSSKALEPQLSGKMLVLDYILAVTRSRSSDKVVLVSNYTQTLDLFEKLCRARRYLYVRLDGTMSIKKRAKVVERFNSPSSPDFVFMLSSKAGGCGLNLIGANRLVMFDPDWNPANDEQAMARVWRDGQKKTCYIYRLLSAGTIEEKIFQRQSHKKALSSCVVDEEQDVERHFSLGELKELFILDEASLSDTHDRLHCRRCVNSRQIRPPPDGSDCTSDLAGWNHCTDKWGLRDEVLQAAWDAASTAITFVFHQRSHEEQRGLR
Glyco luc inh – increase of ERlucT glycosylation luciferase signal, primary screen, N-linked glycosylation inhibitor project, D54 ERlucT cells, luminescence, set 2 | AID 588692, 2011 | reporter increase, % at 12.5 µM | D54 ERlucT glycosylation luciferase reporter, 24 h; percent of 100 nM tunicamycin response | 0.23% of 360,000 active;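 active = mean luciferase reporter signal, scaled so untreated is 0 and the glycosylation-blocking control 100, at or above a set limit in every replicate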;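 also: luciferase carries N-glycosylation sites so blocking glycosylation raises the light; 0% = median of neutral control wells and 100% = median of 100 nM tunicamycin wells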
ABCB6 inh 2 – ABCB6 transporter inhibitors, primary screen, K562-ABCB6 cells, flow cytometry, MLPCN library; K562-ABCB6 porphyrin accumulation, 1 h; stronger effect = lower value; 0.19% of 360,000 active; ATP-binding cassette sub-family B member 6 (Homo sapiens), Q9NP58; fluorescence ratio to DMSO, % at 10 µM; AID 602162, 2011;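 active = fluorescence ratio to DMSO below 75%, the collection mean minus 3 SD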;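 also: signal is porphyrin accumulated inside mitochondria; 100% equals median channel fluorescence of DMSO control wells; lower ratio means ABCB6 inhibition with less porphyrin fluorescence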
Myeloid diff 2 – induction of myeloid progenitor differentiation, primary screen, cell-based, flow cytometry, MLPCN library; ER-HoxA9 myeloid progenitors, lysozyme-GFP differentiation; calls only at 10 µM; 1% of 360,000 active;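 active = normalized GFP-positive differentiation at or above the plate's own cutoff, the solvent-only control mean plus 3 SD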;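 also: cells exposed to compound for four days before flow analysis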
Vif inh – HIV Vif self-association inhibitors, primary screen, imaging, HEK293T, single point; HEK293T cells, Vif self-association by quenched fluorescence, 24 h; inhibition, % at 7.49 µM; 0.35% of 340,000 active; AID 602346, 2012; in the data active = inhibition above about 50%, passing the limit was not always enough
* = called active by the depositor; i = inactive; ? = inconclusive; · = no result shown; + = active, no number.

SMILES | RAD54 inh | Glyco luc inh | ABCB6 inh 2 | Myeloid diff 2 | Vif inh
O=C(c1cccnc1)N1C[C@@H]2[C@H](c3ccccc31)[C@H](CO)N2C(=O)Nc1ccccc1 | -6 | · | · | · | ·
COc1ccccc1NS(=O)(=O)c1ccc(O)c(C(=O)OCC(=O)N2CCc3ccccc32)c1 | 0 | -1 | 98 | i | -1
C[C@H](CO)N1C[C@H](C)[C@@H](CN(C)Cc2cncnc2)Oc2ncc(C#CC3CCCCC3)cc2C1=O | -13 | · | · | · | ·
Cc1cc(C(=O)Nc2cccc3c2O[C@H](CN(C)C(=O)Nc2ccc(F)cc2)[C@H](C)CN([C@H](C)CO)C3=O)n(C)n1 | -1 | · | · | · | ·
CN1CCN(C(=O)C[C@@H]2CC[C@H]3[C@@H](COc4ccc(NC(=O)C5CCCCC5)cc4C(=O)N3C)O2)CC1 | -20 | · | · | · | ·
Cc1ccccc1[C@@]1(C)ON(c2ccccc2C(F)(F)F)C1=O | 4 | 8 | 94 | i | -4
Cc1ccc(/C=C\c2nccc3c2[nH]c2ccccc23)cc1 | 6 | -1 | 99 | + | -2
O=C1c2cccc3cccc(c23)C(=O)N1c1ccc(O)cc1 | -4 | -2 | 102 | i | -1
COc1ccc(N=Cc2c(O)[nH]c3ccccc23)cc1 | -4 | -8 | 100 | ? | -7
O=C(NC(c1ccc(F)cc1)c1ccc2ccccc2n1)C1CCN(CCOc2ccc(F)cc2)CC1 (stereo unspecified) | -1 | -5 | 96 | + | 12
COc1ccc(C2Nc3ccc4ccccc4c3-c3c2c(=O)oc2ccccc32)cc1 (stereo unspecified) | 1 | 109* | 105 | i | 4
CC1=C(C)/C(=N\OS(=O)(=O)c2ccccc2)C=CC1=O | -11 | 4 | 92 | · | 55*
CO[C@H]1CN(C)C(=O)c2cc(NC(=O)C3CC3)ccc2OC[C@@H](C)N(C(=O)c2ccccc2F)C[C@H]1C | -3 | · | · | · | ·
COc1cccc(NC(=O)COC(=O)c2c(NC(C)=O)sc(C)c2C)c1 | -5 | -1 | 100 | i | 0
O=C(O)CCCCCN1C(=O)/C(=C\c2ccc(-c3ccc(Cl)cc3)o2)SC1=S | 4 | -10 | 143 | + | 9
C#Cc1ccc([C@@H]2C=C(C(=O)N3CCOCC3)O[C@H](OCCCCO)C2)cc1 | 1 | 1 | 96 | + | 0
CCOC(=O)CSc1ccc2ccccc2n1 | · | 0 | 95 | i | -3
NC(N)=Nc1nc(-c2ccccc2)c2ccccc2n1 | 51* | 9 | 104 | i | -1
Cc1ccc(S(=O)(=O)N(C)C[C@H]2OCCCC[C@@H](C)Oc3ccc(NC(=O)CCC(F)(F)F)cc3C(=O)N([C@H](C)CO)C[C@H]2C)cc1 | 2 | · | · | · | ·
O=C(Nc1ccc2c(c1)OCO2)N[C@@H]1CC[C@@H](CCNC(=O)C2CCOCC2)O[C@H]1CO | -1 | · | · | · | ·
C[C@H](Cc1ccccc1)Nc1ncnc2c1ncn2[C@@H]1O[C@H](CO)[C@@H](O)[C@H]1O | 1 | 0 | 98 | i | 65*
Cc1nn(CC(=O)N2CCN(c3ccccc3)CC2)c(C)c1[N+](=O)[O-] | 2 | -1 | 95 | + | 2
O=C(CN1CCOCC1)N[C@H]1CC[C@@H](CCNC(=O)C2CCCCC2)O[C@@H]1CO | -4 | · | · | · | ·
Cc1ccc2c(CNCc3ccccc3)cc(=O)oc2c1 | -6 | 29* | 103 | i | 1
COc1ccc(C(=O)Nc2nc3cc4c(cc3s2)OCCO4)c(OC)c1 | · | -1 | 97 | i | 78*
SMILES | RAD54 inh | Glyco luc inh | ABCB6 inh 2 | Myeloid diff 2 | Vif inh
O=C(C[C@H]1C=C[C@H](NC(=O)C2CCC2)[C@H](CO)O1)NCc1ccncc1 | 0 | · | · | · | ·
Nc1ccc(C(=O)NCC(=O)O)cc1 | -9 | -1 | 101 | + | -5
N#Cc1c(N2CCCC2)nc(N)c2c(N)nc(N3CCCC3)cc12 | · | 41* | 116 | i | -16
COCCNC(=O)C[C@H]1C[C@H]2c3cc(NC(=O)C4CCC4)ccc3O[C@H]2[C@H](CO)O1 | -2 | · | · | · | ·
Cc1[nH]oc(=O)c1N=Nc1ccc2[nH]c(=O)[nH]c2c1 | 4 | 3 | 71* | i | -3
CO[C@H]1CN(C)C(=O)c2cc(NC(C)=O)ccc2OC[C@H](C)N(S(=O)(=O)c2cn(C)cn2)C[C@H]1C | -3 | · | · | · | ·
O=C1c2ccccc2S(=O)(=O)N1CCCN1C(=O)c2ccccc2S1(=O)=O | 2 | -2 | 97 | i | 18
Cc1cc(NC(=O)CSc2c(C)[nH]c3ccccc23)no1 | 1 | -1 | 99 | + | -6
Cc1noc(C)c1S(=O)(=O)Nc1ccc2c(c1)CC(=O)N([C@@H](C)CO)C[C@@H](C)[C@H](CN(C)S(C)(=O)=O)O2 | 7 | · | · | · | ·
CCOC(=O)CC1C(=O)NCCN1c1nc2ccc(C)cn2c(=O)c1/C=C1\SC(=S)N(CC(C)C)C1=O (stereo unspecified) | · | -4 | 870 | + | ·
COc1ccc(NC(=O)Nc2ccc3c(c2)C(=O)N([C@@H](C)CO)C[C@H](C)[C@@H](CN(C)S(=O)(=O)c2ccc(Cl)cc2)OCCCC[C@H](C)O3)cc1 | -2 | · | · | · | ·
CN1[C@@H]2Cn3c(ccc(-c4ccccc4)c3=O)[C@H]1[C@@H](C(=O)N1CCC(Cc3ccccc3)CC1)[C@@H]2CO | 10 | · | · | · | ·
C[C@@H]1CN([C@H](C)CO)C(=O)c2cc(NC(=O)NC3CCCCC3)ccc2O[C@@H](C)CCCCO[C@@H]1CN(C)S(=O)(=O)c1ccc(F)cc1 | 2 | · | · | · | ·
CCOCC(=O)N1CCCC(C(=O)OCC)C1 (stereo unspecified) | -6 | 2 | 95 | i | 9
CCOc1ccc(NS(=O)(=O)c2ccc(OCC)c3ncccc23)cc1 | 8 | 8 | 95 | + | -4
Cc1cc(C)c(S(=O)(=O)N2CCN(C(=O)N3CCCCC3)CC2)c(C)c1 | -1 | -4 | 97 | + | -7
COc1ccccc1S(=O)(=O)N1C[C@H](O)COC[C@H]2O[C@@H](CC(=O)O)CC[C@@H]21 | -4 | · | · | · | ·
Oc1[nH]c(N=C2N=c3ccccc3=N2)c2ccccc12 | -5 | 117* | 105 | i | i
CN1C(=O)c2cc(NC(=O)Cc3ccccc3)ccc2OC[C@@H]2O[C@@H](CC(=O)NC3CCC3)CC[C@@H]21 | -9 | · | · | · | ·
O=[N+]([O-])c1ccc(N/N=C/c2cccc(O)c2O)c(S(=O)(=O)N2CCOCC2)c1 | · | -8 | 105 | i | 2
CN(C)CCCN(C(=O)/C=C/c1cccs1)c1nc2ccc(F)cc2s1 | 21 | -6 | 101 | + | -13
Cc1[nH]c2ccccc2c1/C=C/c1cc[n+](C)cc1 | i | -3 | i | + | ·
